Measurements from the supplement of paper PMC5734697.

tested on: Caenorhabditis elegans; test: growth (movement index) relative to DMSO control, secondary screen (log2 fold change); higher = more growth (less anthelmintic activity); details: 10 µM, 5 days, 20 °C, stage: L1 start
Experimental: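 C. elegans growth assay: synchronised L1 larvae (~20 per well) in S-complete medium with HB101 E. coli were grown in 96-well plates with Pathogen Box compound at 10 µM (1% DMSO) for 5 days at 20 °C. Motility/growth was quantified by whole-plate movie imaging (INVAPP/Paragon movement index). The score is the log2 fold change of the median movement of 5 replicate wells (on different plates) relative to DMSO-only wells. The secondary screen retested the top 20 hits with the same library material (n = 5, 10 µM).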

SMILES | growth (log2)
O=C(Nc1ccc(F)c(-c2nc3cc(-c4ccccc4)cnc3[nH]2)c1)N1CCCC1 | -4.01
COC(=O)C1=C(C)NC(C)=C(C(=O)OC(C)C)C1c1cccc2nonc12 (stereo not drawn) | -1.42
Nc1ccc(C(=O)Nc2ccc(-c3nc4ccccc4o3)cc2)cc1 | -5.41
O=C(c1ccco1)N(CCCn1ccnc1)c1nc2c(Cl)cccc2s1 | -3.66
CCOC(=O)NC(=O)c1ccsc1NC(=O)c1nc2ccccc2s1 | -1.05
Clc1ccc(-n2cc(COc3ccnc4ccccc34)nn2)cc1 | -2.02
CC(C)(C)CN1C(=O)C(c2ccccc2)(c2ccccc2)N=C1N | -5.87
CC(C)n1ncc2c(C(=O)NCC(c3cccs3)N3CCOCC3)cc(-c3ccccc3)nc21 (stereo not drawn) | -8.04
Cc1cc(C(=O)Nc2ccc(-c3ccccc3)cc2)no1 | -6.92
O=C(Nc1nc(-c2ccccn2)cs1)C1CC1c1ccccc1F (stereo not drawn) | -0.836
COC(=O)Nc1nc2cc(C(=O)c3ccccc3)ccc2[nH]1 | -5.72
O=C(Nc1ccc2c(c1)B(O)OC2)c1ccccc1C(F)(F)F | -7.62
CN1CCN(c2cc(-c3ccc(F)cc3)nc(-c3ccncc3)n2)CC1 | -2.12
CCc1ccc([C@@H]2C[C@H](C(F)(F)F)n3ncc(C(=O)NCc4ccc(OC)cc4)c3N2)cc1 | -3.6
CC(=O)OCC1OC([S-])C(OC(C)=O)C(OC(C)=O)C1OC(C)=O.CCP(CC)CC.[Au+] (stereo not drawn) | -7.16
O=C(Nc1cccnc1)c1c(O)c2cccc3c2n(c1=O)CC3 | -4.82
CC(C)C(C(=O)Nc1ccc(S(=O)(=O)N(C)C)cc1)c1ccc(Cl)cc1 (stereo not drawn) | -2.66
CC(C)n1nc(-c2cc3c(Cl)cccc3[nH]2)c2c(N)ncnc21 | -1.13
